Data on 51 compounds can be found in PubChem BioAssay AID1851 (National Center for Advancing Translational Sciences (NCATS), 2009).

Each structure is given as a SMILES string. “And” between values parts separate entries of the source, which are not always exact repeats. Equal values may be shown once. In all, about 16,000 compounds went through this assay and about 2,600 (16%) were called active. About 20% were inconclusive and are not listed. Only a sample is shown. Unmarked numbers belong to inactive results. Calls come from the whole dose curve; as a rule, active = well fitted curve in the direction sought with a large enough effect; inconclusive = small, poorly fitted or top-dose-only effect, or effect the other way; inactive = no such curve, though single readings can be large or run the other way.
% is set by controls: 0 for no effect and ±100 for the full control effect.

Chain of Cytochrome P450 2D6 (Homo sapiens) (P10635 whole entry, looked up): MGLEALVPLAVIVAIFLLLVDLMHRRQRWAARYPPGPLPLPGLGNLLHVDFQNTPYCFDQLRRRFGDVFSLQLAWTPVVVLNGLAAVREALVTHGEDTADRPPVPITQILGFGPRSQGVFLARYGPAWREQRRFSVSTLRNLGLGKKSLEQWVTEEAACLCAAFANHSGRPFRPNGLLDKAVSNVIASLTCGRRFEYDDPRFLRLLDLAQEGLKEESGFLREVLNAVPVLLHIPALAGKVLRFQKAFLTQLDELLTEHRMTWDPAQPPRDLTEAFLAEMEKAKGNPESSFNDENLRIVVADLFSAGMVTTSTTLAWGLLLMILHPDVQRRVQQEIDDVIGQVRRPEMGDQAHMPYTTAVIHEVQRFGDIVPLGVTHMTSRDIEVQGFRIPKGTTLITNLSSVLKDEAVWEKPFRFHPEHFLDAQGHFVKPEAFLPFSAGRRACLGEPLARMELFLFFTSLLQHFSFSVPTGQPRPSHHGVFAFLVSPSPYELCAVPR

For this assay, the target named is Cytochrome P450 2D6 (Homo sapiens) (UniProt P10635). The assay can be described thus: Cytochrome panel assay with activity outcomes. The note with it: recombinant CYP, pro-luciferin dealkylation, luminescence, p450-cyp2d6; series mostly up to 57.1 µM; activity, negative = inhibition: at the top concentration. As for the experimental part:
The P450 gene superfamily is involved in the metabolism and clearance of xenobiotics. This assay used various human CYP P450 isozymes to measure the dealkylation of various pro-luciferin substrates to luciferin. The luciferin is then measured by luminescence after the addition of a luciferase detection reagent. Pro-luciferin substrate concentration in the assay was equal to its KM for its CYP P450 isozyme. Inhibitors and some substrates limit the production of luciferin, and decrease measured luminescence.
NCGC Assay Protocol Summary:
1, Reagent, 2 uL, Isozyme and Pro-Luciferin
2, Library compounds, 23 nl, 40 uM to 0.24 nM dilution series
3, Controls, 23 nl, Isozyme specific inhibitor
4, Reagent, 2 uL, NADPH regeneration solution
5, Incubation time, 60 min, Isozyme specific temperature
6, Reagent, 4ul, Detection reagent
7, Incubation time, 20 min, Isozyme specific temperature
8, Detection, 1 sec, ViewLux luminescent read
The luciferase-based P450-GloTM Screening Systems were obtained from Promega (Madison, WI) for CYP 1A2 (V9770), CYP 2C9 (V9790), CYP2 C19 (V9880), CYP 2D6 (V9890), and CYP 3A4 Luciferin-PPXE (V9910) and were adapted for 1,536-well microplates and an automated protocol. The control compounds furafylline for 1A2 (F124), sulfaphenazole for CYP 2C9 (S0758), ketoconazole for CYP 2C19 (K1003), quinidine for 2D6 (Q3625), and ketoconazole for 3A4 (K1003) were purchased from Sigma Aldrich (St. Louis, MO). Recombinant P450 enzymes were obtained from baculovirus constructs expressed in insect cells (BD/Gentest).
Medium-binding white solid Kalypsys plates used. Mixtures kept on ice. 1A2: 10 nM 1A2, 100 uM Luc-ME, 100 mM KPO4; 2C9: 10 nM 2C9, 100 uM Luc-H, 25 mM KPO4; 2C19: 5 nM 2C19, 10 uM Luc-H EGE, 50 mM KPO4; 2D6: 5 nM 2D6, 30 uM Luc-ME EGE, 100 mM KPO4; 3A4: 10 nM, 25 uM Luc-PPXE. All amounts are reflected in their final concentration, working concentration is 2x.
NADPH regeneration solution: 1.3 mM NADP+, 3.3 mM glucose-6-phosphate, 3.3 mM MgCl2, 0.4 U/mL glucose-6-phosphate dehydrogenase for all isozymes, 200 mM KPO4 for 3A4. Mixture prepared at RT but kept on ice during automated run.
RT incubation in auxilliary plate hotel for 1A2, 2D6, and 3A4; 37C for 2C9 and 2C19.
Keywords: P450, CYP1A2, CYP2C19, CYP2C9, CYP2D6, CYP3A4, Luciferase, MLSMR, MLSCN, NIH Roadmap, qHTS, NCGC
As for `O=C(Cc1cccs1)N/N=C/C(Br)=C/c1ccccc1`, the “activity, negative = inhibition” value was -28.8%.

On to `Cc1nc2cnc(Oc3ccccc3)nc2n(CCc2ccccc2)c1=O`, for which the “activity, negative = inhibition” value is 8.49%. Still for that read-out and setting: to `CC(=O)N1CCN(c2nc(C)nc3sc4c(c23)CCC(C)C4)CC1` (stereo unspecified) belongs -13.3%; to `Cc1cc(C)c(C#N)c(SCC(=O)C(C)(C)C)n1`, -2.76%; to `CSc1nnc2c(n1)OC(C)N(C(=O)c1ccccc1)c1ccccc1-2` (stereo unspecified), -6.63%. Take `Cn1c(-c2ccc3c(c2)OCO3)cc(=O)c2ccccc21`: the AC50 was 1.58 µM (active).

On to `CS(=O)(=O)Nc1cccc(-c2nc(Nc3ccccc3)c3ccccc3n2)c1`, for which the AC50 was 10 µM (active). Consider `Cc1cccc(-n2ncc3c(Nc4c(C)n(C)n(-c5ccccc5)c4=O)ncnc32)c1`, for which the “activity, negative = inhibition” value was 3.47%.

For the compound `CCNc1ncc2ncc(=O)n(C3CC3)c2n1`, the “activity, negative = inhibition” value was -4.43%. Turning to `N#CCCn1c(=O)c(-c2cccc(C#N)c2)nc2cnc(Oc3ccccc3)nc21`, the “activity, negative = inhibition” value was 5.63%. Turning to `C[C@@H]1CCCC(CC(=O)O)(CC(=O)O)C1`, the activity, negative = inhibition is 0.077% [at 11.4 µM]. For `Cc1ccccc1-c1cncnc1NC1CCNCC1`, the AC50 was 10 µM (active). Take `C=CC[N+]1(CC#CCOC(c2ccccc2)c2ccccc2)CCOCC1`: the AC50 was 7.08 µM (active).

For `CCOC(=O)N1CCN(c2nc(-c3cccs3)cc(C(F)(F)F)n2)CC1`, the “activity, negative = inhibition” value was -26.9%. Take `Cc1nnc(NC(=O)CSc2ncnc3c2cnn3-c2ccccc2C)s1`: the “activity, negative = inhibition” value is 9.93%. Turning to `NC(=O)NC(=O)[C@H]1CCCC[C@@H]1C(=O)O`, the activity, negative = inhibition is -4.03% [at 11.4 µM]. In the case of `CC1CCCC(C)N1CC(O)COCC1COc2ccccc2O1` (stereo unspecified), the AC50 is 1.78 µM (active). As to `O=C1[C@H]2[C@H]3[C@H](O)[C@H](O)C/C(=N/OCc4ccccc4)[C@H]3CC[C@@H]2C(=O)N1Cc1ccc2c(c1)OCO2`, the activity, negative = inhibition is -14.6% [at 11.4 µM]. The same measure, in the same setting: to `O=C1/C(=C/c2cccnc2)SC(=S)N1Cc1ccco1` belongs -20.9% [at 11.4 µM]; to `Cc1cccn2c(=O)c(C=NCc3ccco3)c(Nc3ccc(SC(F)F)cc3)nc12`, 3.01%; to `COc1ccc(Br)c2c1C[C@H](C(=O)O)CC2`, 7.4% [at 11.4 µM]. For the compound `CCc1nnc(NC(=O)CSc2ncnc3c2cnn3-c2ccc(OC)cc2)s1`, the “activity, negative = inhibition” value is 0.15%. `CN(C)c1ccc(-c2cc(NCc3cccnc3)ncn2)cc1`: the “activity, negative = inhibition” value was -15.4%. Still for that read-out and setting: to `CCCN(C/C=C\I)[C@@H]1CCc2cccc(O)c2C1` belongs 5.27%; to `COC(=O)c1ccccc1NC(=O)C1CCN(C(=O)c2ccc(OC)cc2)CC1`, -1.54%. With `CCOC(=O)c1c(-c2ccc(C)cc2)csc1NC(=O)C1CC=CCC1C(=O)O` (stereo unspecified), the “activity, negative = inhibition” value is -18.1%. On the same count and under the same terms, the result for `Cn1nc(-c2ccc(N3CCOCC3)c(NS(=O)(=O)c3ccc(Cl)cc3)c2)c2ccccc2c1=O` reads -7.84%. Still for that read-out and setting: the result for `N#Cc1cccc(NC(=O)N2CC3(CCN(C(=O)c4ccco4)CC3)C2)c1` reads -5.53%. For `Cc1c(C)c2c(c(C)c1O)CC[C@@](C)(C(=O)O)O2`, the “activity, negative = inhibition” value was 0.454% [at 25.6 µM]. With `COc1ccc(CNC(=O)C2CC(c3cccc([N+](=O)[O-])c3)=NO2)cc1` (stereo unspecified), the AC50 is 5.01 µM (active). Same read-out and setting: to `CSc1ccc2c(c1)[C@H](N1CCN(C)CC1)Cc1ccccc1S2` belongs 3.98 µM (active) and 1.58 µM (active) and 316 nM (active). `COc1cc2c3cc1Oc1cc(ccc1O)C[C@@H]1c4c(cc(OC)c(O)c4Oc4ccc(cc4)C[C@H]3[N+](C)(C)CC2)CC[N+]1(C)C`: the activity, negative = inhibition is 8.34% [at 11.4 µM]. In the case of `CCOC(=O)Cc1cc(=O)n2[nH]c(C)c(-c3ccccc3)c2n1`, the “activity, negative = inhibition” value is -5.14%. Same read-out and setting: to `COc1ccc(Nc2ncc(C(=O)N3CCN(Cc4ccccc4)CC3)c3ccccc23)cc1` belongs -6.13%.

For `O=C(O)C1C2CCC(C2)C1C(=O)NCc1ccco1` (stereo unspecified), the “activity, negative = inhibition” value was -21%. Still for that read-out and setting: to `CC(=O)NS(=O)(=O)c1ccc(NC(=S)NC(=O)c2ccco2)cc1` belongs 0.0503%; to `O=c1cnc2cnc(Oc3ccccc3)nc2n1CCc1ccccc1`, -4.72%; to `Cc1ccc(C(=O)NCC2CCCO2)cc1N1CCCC1=O` (stereo unspecified), -3.42%. The same measure, in the same setting: the result for `CC(=O)OCC(=O)[C@]12OC(C)(C)O[C@@H]1C[C@H]1[C@H]3CC=C4C[C@@H](O)CC[C@]4(C)[C@H]3CC[C@]12C` reads 25.3% [at 11.4 µM]. With `CCC1CC(CSc2ncn[nH]2)OC1=O` (stereo unspecified), the “activity, negative = inhibition” value was 22.7%. Same read-out and setting: to `CCOC(=O)N/N=C1/C[C@@H](O)[C@@H](O)[C@@H]2[C@@H]3C(=O)N([C@@H](C)c4ccccc4)C(=O)[C@H]3CC[C@@H]12` belongs 0.427% [at 11.4 µM].

Regarding `N#Cc1cccc(-c2nccc(NCc3ccccc3)n2)c1`, the AC50 was 7.94 µM (active). Turning to `O=C(c1cnccn1)N1CCC[C@@]2(CCN(c3ccccn3)C2)C1`, the “activity, negative = inhibition” value is -16.8%. Still for that read-out and setting: the result for `O=C(Oc1ccccc1)N1CCC2(CC1)CN(c1ccccn1)C2` reads -16.7%. Consider `CN(C(=O)C(Cl)Cl)c1ccc(OC(=O)c2ccco2)cc1`, for which the AC50 result was “inactive”. `O=C1N=C(N2CCC(Cc3ccccc3)CC2)S/C1=C/c1cn[nH]c1-c1ccccc1`: the “activity, negative = inhibition” value is -18.3%. Turning to `CN1CC[C@H](CN2c3ccccc3Sc3ccccc32)C1`, the half-maximal activity concentration (AC50) was 0.126 µM (active). As for `COc1ncc2ncc(=O)n(Cc3ccc(F)cc3)c2n1`, the “activity, negative = inhibition” value was 5.3%.

For `O=C(c1ccco1)N1CCC2(CC1)CCN(C(c1ccccc1)c1ccccc1)CC2`, the AC50 is 5.01 µM (active). Same read-out and setting: to `Cc1c(NC(=O)CCCOc2ccccc2)cccc1[N+](=O)[O-]` belongs 1.58 µM (active).

With `CCc1c(C)c(C#N)c2nc3ccccc3n2c1Nc1c(C)n(C)n(-c2ccccc2)c1=O`, the “activity, negative = inhibition” value is -27.3%.
